Key:
[1] = target: Leukocyte tyrosine kinase receptor (Homo sapiens) (UniProt P29376); conditions: at 1 µM;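 note: each value is the mean inhibition of LTK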
[2] = target: Tyrosine-protein kinase Lyn (Homo sapiens) (UniProt P07948); conditions: at 0.1 µM
[3] = target: Tyrosine-protein kinase Lyn (Homo sapiens) (UniProt P07948); conditions: at 1 µM
[4] = target: Tyrosine-protein kinase Lyn (Homo sapiens) (UniProt P07948); conditions: at 0.1 µM; remark: listed apart in the source
[5] = target: Tyrosine-protein kinase Lyn (Homo sapiens) (UniProt P07948); conditions: at 1 µM; remark: listed apart in the source
[6] = target: T1, Tyrosine-protein kinase Mer (Homo sapiens) (UniProt Q12866); conditions: at 1 µM
T1 sequence (whole entry): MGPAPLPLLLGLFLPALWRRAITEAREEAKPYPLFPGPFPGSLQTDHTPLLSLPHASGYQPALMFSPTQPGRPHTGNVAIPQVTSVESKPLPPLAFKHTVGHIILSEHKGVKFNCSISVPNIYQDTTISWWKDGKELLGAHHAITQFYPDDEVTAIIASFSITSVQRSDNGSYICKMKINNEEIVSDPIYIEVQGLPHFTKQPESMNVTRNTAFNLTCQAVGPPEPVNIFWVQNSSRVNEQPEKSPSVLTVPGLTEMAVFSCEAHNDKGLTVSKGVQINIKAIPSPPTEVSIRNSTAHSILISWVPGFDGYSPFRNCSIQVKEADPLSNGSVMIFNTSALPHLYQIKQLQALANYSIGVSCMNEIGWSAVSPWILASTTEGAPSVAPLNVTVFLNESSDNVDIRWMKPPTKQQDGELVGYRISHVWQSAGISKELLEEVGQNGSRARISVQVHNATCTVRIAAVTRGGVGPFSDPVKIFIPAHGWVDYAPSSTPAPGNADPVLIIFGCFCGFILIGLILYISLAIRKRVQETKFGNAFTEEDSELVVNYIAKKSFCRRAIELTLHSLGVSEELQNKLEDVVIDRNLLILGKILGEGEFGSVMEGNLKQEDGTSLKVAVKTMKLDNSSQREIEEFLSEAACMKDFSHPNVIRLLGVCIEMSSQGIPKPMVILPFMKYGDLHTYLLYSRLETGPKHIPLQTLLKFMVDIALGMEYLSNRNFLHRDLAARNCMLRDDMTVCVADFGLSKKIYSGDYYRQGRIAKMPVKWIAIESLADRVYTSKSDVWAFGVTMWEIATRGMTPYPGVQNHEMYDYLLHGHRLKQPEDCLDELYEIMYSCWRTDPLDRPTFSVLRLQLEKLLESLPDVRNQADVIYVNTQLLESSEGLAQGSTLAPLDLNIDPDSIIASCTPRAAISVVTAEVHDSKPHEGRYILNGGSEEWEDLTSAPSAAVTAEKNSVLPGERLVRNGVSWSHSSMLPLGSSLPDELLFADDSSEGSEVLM

[7] = target: Hepatocyte growth factor receptor (Homo sapiens) (UniProt P08581); conditions: at 0.1 µM
Hepatocyte growth factor receptor (Homo sapiens), sequence (P08581 whole entry): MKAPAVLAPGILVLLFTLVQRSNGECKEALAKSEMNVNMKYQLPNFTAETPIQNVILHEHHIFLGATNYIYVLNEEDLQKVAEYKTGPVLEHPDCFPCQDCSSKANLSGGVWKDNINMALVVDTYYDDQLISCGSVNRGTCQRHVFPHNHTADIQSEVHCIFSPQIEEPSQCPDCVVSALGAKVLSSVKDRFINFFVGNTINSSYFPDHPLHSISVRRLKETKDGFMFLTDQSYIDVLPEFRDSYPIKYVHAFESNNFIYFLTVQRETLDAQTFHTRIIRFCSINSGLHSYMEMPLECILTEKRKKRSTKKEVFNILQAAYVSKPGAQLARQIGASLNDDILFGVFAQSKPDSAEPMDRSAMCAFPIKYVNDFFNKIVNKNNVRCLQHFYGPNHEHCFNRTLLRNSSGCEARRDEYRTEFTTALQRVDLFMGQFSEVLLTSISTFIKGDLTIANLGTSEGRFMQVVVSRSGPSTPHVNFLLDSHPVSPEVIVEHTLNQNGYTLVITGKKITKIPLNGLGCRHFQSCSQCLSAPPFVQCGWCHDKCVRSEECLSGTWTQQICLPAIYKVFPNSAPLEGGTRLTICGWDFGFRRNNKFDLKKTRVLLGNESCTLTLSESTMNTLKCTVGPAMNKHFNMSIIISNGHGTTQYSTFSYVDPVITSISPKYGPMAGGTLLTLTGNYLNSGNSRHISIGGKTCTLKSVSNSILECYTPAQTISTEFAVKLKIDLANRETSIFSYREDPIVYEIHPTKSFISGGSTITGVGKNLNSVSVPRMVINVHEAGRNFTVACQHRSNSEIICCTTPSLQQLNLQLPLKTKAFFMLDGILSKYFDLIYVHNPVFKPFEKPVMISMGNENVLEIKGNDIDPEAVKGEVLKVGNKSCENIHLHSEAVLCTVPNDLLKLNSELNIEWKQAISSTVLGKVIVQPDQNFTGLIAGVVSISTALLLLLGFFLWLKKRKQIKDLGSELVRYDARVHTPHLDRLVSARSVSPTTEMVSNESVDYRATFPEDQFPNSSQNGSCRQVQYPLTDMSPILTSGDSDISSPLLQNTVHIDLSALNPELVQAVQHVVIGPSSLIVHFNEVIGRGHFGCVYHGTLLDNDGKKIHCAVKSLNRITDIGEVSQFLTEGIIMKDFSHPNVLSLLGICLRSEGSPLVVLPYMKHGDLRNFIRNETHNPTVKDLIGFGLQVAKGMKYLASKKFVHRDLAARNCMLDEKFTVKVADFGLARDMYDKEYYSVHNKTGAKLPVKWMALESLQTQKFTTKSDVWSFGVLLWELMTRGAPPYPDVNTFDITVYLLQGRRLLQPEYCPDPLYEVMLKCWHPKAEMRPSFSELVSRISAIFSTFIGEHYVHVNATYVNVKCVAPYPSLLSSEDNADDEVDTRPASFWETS

[8] = target: Hepatocyte growth factor receptor (Homo sapiens) (UniProt P08581); conditions: at 1 µM
[9] = target: T2, Muscle, skeletal receptor tyrosine-protein kinase (Homo sapiens) (UniProt O15146); conditions: at 0.1 µM
T2 sequence (whole entry): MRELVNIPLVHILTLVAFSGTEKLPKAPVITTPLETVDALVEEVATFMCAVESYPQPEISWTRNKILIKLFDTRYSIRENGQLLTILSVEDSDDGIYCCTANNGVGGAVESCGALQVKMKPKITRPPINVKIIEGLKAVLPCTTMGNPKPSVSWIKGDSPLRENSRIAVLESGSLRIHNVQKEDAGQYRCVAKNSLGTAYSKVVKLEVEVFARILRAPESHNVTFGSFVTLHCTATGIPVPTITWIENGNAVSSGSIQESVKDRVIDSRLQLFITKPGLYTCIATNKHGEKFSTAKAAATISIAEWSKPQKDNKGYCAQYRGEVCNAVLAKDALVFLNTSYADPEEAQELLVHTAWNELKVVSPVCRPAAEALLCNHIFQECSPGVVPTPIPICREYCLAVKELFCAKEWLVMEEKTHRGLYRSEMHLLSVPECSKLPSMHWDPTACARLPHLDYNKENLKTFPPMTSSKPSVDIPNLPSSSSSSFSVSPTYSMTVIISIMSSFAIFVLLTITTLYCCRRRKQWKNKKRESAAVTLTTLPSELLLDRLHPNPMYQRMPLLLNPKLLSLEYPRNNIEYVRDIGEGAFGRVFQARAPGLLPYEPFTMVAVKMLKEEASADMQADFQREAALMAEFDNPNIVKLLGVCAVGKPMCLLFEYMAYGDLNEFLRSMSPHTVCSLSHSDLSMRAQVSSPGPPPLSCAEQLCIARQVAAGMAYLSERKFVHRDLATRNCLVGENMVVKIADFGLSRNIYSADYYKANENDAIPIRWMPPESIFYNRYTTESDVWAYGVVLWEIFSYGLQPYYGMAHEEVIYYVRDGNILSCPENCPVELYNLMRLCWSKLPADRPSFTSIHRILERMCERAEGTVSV

[10] = target: T2, Muscle, skeletal receptor tyrosine-protein kinase (Homo sapiens); conditions: at 1 µM
[11] = target: Platelet-derived growth factor receptor alpha (Homo sapiens) (UniProt P16234); conditions: at 0.1 µM
Platelet-derived growth factor receptor alpha (Homo sapiens), sequence (P16234 whole entry): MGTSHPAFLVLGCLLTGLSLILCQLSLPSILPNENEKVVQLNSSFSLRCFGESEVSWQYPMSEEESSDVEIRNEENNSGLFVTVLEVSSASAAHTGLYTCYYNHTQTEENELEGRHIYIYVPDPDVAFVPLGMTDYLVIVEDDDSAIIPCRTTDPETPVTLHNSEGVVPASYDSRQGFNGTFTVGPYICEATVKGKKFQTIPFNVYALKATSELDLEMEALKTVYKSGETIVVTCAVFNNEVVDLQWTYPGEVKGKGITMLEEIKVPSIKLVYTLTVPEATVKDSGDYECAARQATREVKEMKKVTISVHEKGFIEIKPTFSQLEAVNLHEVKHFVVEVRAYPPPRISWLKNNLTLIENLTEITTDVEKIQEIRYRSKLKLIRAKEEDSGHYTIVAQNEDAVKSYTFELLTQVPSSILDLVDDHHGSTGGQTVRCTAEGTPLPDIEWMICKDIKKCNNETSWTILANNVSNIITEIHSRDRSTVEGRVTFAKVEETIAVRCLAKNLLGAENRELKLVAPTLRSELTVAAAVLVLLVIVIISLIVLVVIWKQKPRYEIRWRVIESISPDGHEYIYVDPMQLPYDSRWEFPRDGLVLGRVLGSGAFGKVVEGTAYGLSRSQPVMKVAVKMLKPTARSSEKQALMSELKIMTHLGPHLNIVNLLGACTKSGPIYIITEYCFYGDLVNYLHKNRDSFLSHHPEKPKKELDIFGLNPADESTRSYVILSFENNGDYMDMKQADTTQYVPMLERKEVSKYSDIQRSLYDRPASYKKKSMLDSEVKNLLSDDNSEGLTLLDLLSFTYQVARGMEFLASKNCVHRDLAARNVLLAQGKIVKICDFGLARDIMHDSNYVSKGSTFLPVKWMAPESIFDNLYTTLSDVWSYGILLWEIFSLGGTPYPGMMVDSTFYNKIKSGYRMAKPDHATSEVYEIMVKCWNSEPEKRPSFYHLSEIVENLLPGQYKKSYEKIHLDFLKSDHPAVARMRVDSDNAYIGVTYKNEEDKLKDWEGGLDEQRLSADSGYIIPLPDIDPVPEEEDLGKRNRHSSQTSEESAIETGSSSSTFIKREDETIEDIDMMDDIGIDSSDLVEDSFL

[12] = target: Platelet-derived growth factor receptor alpha (Homo sapiens) (UniProt P16234); conditions: at 1 µM
[13] = tested on: Platelet-derived growth factor receptor alpha (Homo sapiens), P16234 [D842V]; conditions: at 0.1 µM
[14] = tested on: Platelet-derived growth factor receptor alpha (Homo sapiens), P16234 [D842V]; conditions: at 1 µM
[15] = tested on: Platelet-derived growth factor receptor alpha (Homo sapiens), P16234 [T674I]; conditions: at 0.1 µM
Platelet-derived growth factor receptor alpha (Homo sapiens), P16234 [T674I], sequence (P16234 whole entry T674I): as the sequence (P16234 whole entry) above, with T674I counted along it

[16] = tested on: Platelet-derived growth factor receptor alpha (Homo sapiens), P16234 [T674I]; conditions: at 1 µM
[17] = tested on: Platelet-derived growth factor receptor alpha (Homo sapiens), P16234 [V561D]; conditions: at 0.1 µM
[18] = tested on: Platelet-derived growth factor receptor alpha (Homo sapiens), P16234 [V561D]; conditions: at 1 µM
[19] = target: Platelet-derived growth factor receptor beta (Homo sapiens) (UniProt P09619); conditions: at 0.1 µM;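 note: reported value is the mean percent inhibition of the kinase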
[20] = target: T1, Tyrosine-protein kinase Mer (Homo sapiens); conditions: at 0.1 µM

Leukocyte tyrosine kinase receptor (Homo sapiens), sequence (P29376 whole entry): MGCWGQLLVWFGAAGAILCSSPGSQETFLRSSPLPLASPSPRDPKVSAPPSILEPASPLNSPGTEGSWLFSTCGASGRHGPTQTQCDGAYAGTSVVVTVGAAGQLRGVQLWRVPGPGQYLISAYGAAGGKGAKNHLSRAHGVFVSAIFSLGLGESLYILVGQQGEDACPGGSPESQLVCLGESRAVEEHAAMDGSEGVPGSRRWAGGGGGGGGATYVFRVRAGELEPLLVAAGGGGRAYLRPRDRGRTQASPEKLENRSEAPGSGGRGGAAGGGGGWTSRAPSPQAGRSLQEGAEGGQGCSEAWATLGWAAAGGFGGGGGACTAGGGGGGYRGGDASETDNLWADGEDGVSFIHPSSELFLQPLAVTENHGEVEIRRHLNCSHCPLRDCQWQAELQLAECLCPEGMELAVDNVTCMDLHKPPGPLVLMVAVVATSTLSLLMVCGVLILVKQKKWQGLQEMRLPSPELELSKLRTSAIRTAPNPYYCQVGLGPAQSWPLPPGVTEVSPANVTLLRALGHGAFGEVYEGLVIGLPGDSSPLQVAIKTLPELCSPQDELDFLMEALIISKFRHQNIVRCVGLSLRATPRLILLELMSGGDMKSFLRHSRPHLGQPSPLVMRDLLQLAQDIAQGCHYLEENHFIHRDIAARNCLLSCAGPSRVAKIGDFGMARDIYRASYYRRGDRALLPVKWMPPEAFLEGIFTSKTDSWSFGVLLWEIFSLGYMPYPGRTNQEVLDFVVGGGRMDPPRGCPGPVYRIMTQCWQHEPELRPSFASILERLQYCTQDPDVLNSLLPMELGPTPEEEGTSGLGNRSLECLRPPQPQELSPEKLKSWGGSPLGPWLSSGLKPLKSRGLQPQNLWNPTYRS
Tyrosine-protein kinase Lyn (Homo sapiens), sequence (P07948 2-512 limits assumed): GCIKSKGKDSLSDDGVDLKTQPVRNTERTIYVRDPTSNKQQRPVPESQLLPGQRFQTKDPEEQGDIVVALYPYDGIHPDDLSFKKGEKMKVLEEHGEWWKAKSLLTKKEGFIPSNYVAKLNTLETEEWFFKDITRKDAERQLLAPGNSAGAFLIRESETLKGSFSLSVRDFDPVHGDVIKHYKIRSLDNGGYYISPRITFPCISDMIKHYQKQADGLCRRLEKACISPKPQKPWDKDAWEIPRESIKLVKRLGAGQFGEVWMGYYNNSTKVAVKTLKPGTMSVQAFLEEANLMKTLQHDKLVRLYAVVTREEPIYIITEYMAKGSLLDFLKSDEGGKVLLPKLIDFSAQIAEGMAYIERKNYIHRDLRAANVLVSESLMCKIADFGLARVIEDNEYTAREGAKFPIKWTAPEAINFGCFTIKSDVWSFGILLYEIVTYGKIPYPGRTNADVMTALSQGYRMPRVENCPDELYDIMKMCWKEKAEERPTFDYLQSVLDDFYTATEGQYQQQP

SMILES | inhibition [1] | inhibition [2] | inhibition [3] | inhibition [4] | inhibition [5] | inhibition [6] | inhibition [7] | inhibition [8] | inhibition [9] | inhibition [10] | inhibition [11] | inhibition [12] | inhibition [13] | inhibition [14] | inhibition [15] | inhibition [16] | inhibition [17] | inhibition [18] | inhibition [19] | inhibition [20]
CN(C)CCOc1ccc(-c2cc(-c3ccc4c(c3)CCC4=NO)c(-c3ccncc3)o2)cc1 | -0.32% | 0.86% | 4.14% | 0.71% | 3.2% | 4.1% | 12.9% | 5.81% | -0.04% | -1% | 3.05% | 9.14% | 0.21% | 2.8% | -0.07% | 2.19% | 0.77% | 4.25% | 2.38% | 
C#Cc1cccc(Nc2ncnc3ccc(OCCCCNCCS(C)(=O)=O)cc23)c1 | 28.5% | 7.93% | 26.9% | 5.05% | 21.8% | 5.14% | 3.29% | 8.4% | 1.86% | 2.93% | 16.4% | 30.4% | 6.83% | 11.5% | 8.07% | 25.4% | 5.37% | 10.6% | 9.53% | 2%
O=C(Nc1n[nH]c2cc(-c3ccccc3)ccc12)C1CC1 | 9.93% | 5.94% | 9.06% | 2.77% | 5.33% | 5.12% | 0.84% | 5.86% | -0.17% | 4.91% | 8.78% | 20.4% | 2.33% | 8.97% | 4.04% | 9.67% | 4.85% | 19.4% | 6.45% | 1.8%
COc1cc2ncn(-c3cc(OCCc4ccccc4)c(C(N)=O)s3)c2cc1OC | 1.98% | 1.83% | 9.45% | 0.79% | 7.19% | 6.75% | 1.96% | 5.5% | 2.9% | 3.75% | 10.5% | 51.4% | 8.08% | 44.9% | 1.08% | 10.7% | 5.35% | 39.8% | 10.8% | 2.54%
COc1ccc(-c2ccc3c(NC(=O)C4CC4)n[nH]c3n2)cc1 | 1.49% | 1.25% | 5.43% | 0.89% | 5.03% | 3.67% | 1.87% | 7.43% | 0.33% | 3.83% | 3.05% | 12.2% | 1.56% | 5.35% | 3.4% | 7.13% | 4.3% | 9.71% | 1.45% | 0.16%
Fc1ccc(-c2ncn(CCCN3CCOCC3)c2-c2ccncc2)cc1 | -2.09% | -0.59% | -0.14% | -1% | -0.37% | -0.01% | 3.89% | -1.62% | -0.13% | 1.32% | 6.11% | 7.26% | 2.37% | 1.54% | 1.55% | -0.15% | -0.24% | 3.42% | -0.37% | 0.24%
NS(=O)(=O)c1ccc(Nc2cc(-c3ccc(O)c(F)c3)n[nH]2)cc1 | 0.7% | 2.66% | 20% | 0.57% | 17.4% | 13.4% | 0.07% | -2.91% | 5.85% | 41% | 17% | 61.5% | 4.48% | 39.5% | 11.1% | 73.5% | 33.2% | 68.3% | 11.8% | 1.99%
NCc1ccc(-n2c(-c3nonc3N)nc3cnccc32)cc1 | 5.03% | 6.22% | 5.56% | 4.38% | 2.34% | 5.54% | 5.16% | 9.91% | 6.42% | 8.78% | 10.2% | 18% | 9% | 16.1% | 8.3% | 17.7% | 2.5% | 8.66% | 9.08% | 1.5%
CS(=O)(=O)CCNCc1cc(-c2cc3c(Nc4ccc(OCc5cccc(F)c5)c(Cl)c4)ncnc3s2)cs1 | 6.25% | 5.45% | 6.19% | 2.93% | 6.07% | 8.06% | 7.8% | 6.72% | 2.43% | 8.6% | 9.29% | 13.6% | 2.14% | 4.9% | 8.52% | 11.1% | 4.52% | 5.56% | 4.84% | 4.4%
CCc1ccc(Oc2nccc(-c3c(-c4ccc(F)cc4)ncn3C3CCNCC3)n2)cc1 | 2.68% | 5.24% | 6.76% | 1.59% | 3.26% | 3.05% | 5.76% | 3.25% | 3.3% | 6.47% | 2.2% | 10.4% | 1.14% | 3.96% | 4.41% | 8.8% | 2.14% | 4.49% | 1.82% | 2.01%
COc1cc(C)c(N(C)C(=O)CN(C)C)cc1Nc1nc(Nc2cccc(F)c2C(N)=O)c2cc[nH]c2n1 | 57.5% | 0.96% | 2.25% | -0.16% | 0.99% | 1.94% | -0.92% | 1.68% | 1.6% | 3.08% | 4.02% | 7.22% | 0.9% | 0.89% | 1.14% | -0.57% | -2.16% | 2.56% | 0.52% | 1.74%
NS(=O)(=O)c1ccc(N/N=C2\C(=O)Nc3ccc(-c4cnco4)cc32)cc1 | 3.37% | 3.33% | 11.1% | 1.68% | 8.81% | 8.19% | 6.22% | 2.64% | 4.18% | 18.5% | 13.9% | 49.8% | 6.86% | 40.8% | 1.96% | 13.9% | 8.44% | 46.8% | 12.1% | 1.31%
Fc1ccc(-c2nc3n(c2-c2ccncc2)CCS3)cc1 | 2.85% | 3.56% | 7.36% | 1.97% | 4.29% | 3.24% | 8.26% | 5.29% | 2.08% | 2.27% | 6.42% | 11.1% | 4.17% | 3.44% | 5.4% | 6.09% | -0.4% | 4.82% | 3.87% | 1.16%
C[C@@H](Oc1cc(-n2cnc3ccc(OCC4CCN(C)CC4)cc32)sc1C(N)=O)c1ccccc1Cl | 10.3% | 5.95% | 17.7% | 4.21% | 13.8% | 5.73% | 2.19% | 9.62% | 41.5% | 88.3% | 26.5% | 75.7% | 10.9% | 54.2% | 12.7% | 62.1% | 14.7% | 64.7% | 39.8% | 1.86%
COc1cc2ncn(-c3cc(OCc4ccccc4C(F)(F)F)c(C(C)=O)s3)c2cc1OC | 3.33% | 3.36% | 6.9% | 4.22% | 6.9% | 4.1% | 1.74% | 13.5% | 2.48% | 3.03% | 10.4% | 31.8% | 3.21% | 13.8% | 5.42% | 13.4% | 3.99% | 19.7% | 8.96% | -0.14%
